Results taken from PubChem BioAssay AID488969 (Vanderbilt High Throughput Screening Facility, 2010).
Over roughly 110,000 compounds, “z-score” has its median near -0.1; the highest 2% begin near 2. The sample holds the highest values, similar compounds and a random draw of the others, so the mix is not that of the screen. Activity calls are given as the source filed them.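 The calls were made as follows: active = z-score in the third read window above 3 or below -3; inactive = the rest.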

Molecular target: Metabotropic glutamate receptor 8 (Rattus norvegicus) (UniProt P70579)
Sequence (P70579 whole entry, looked up): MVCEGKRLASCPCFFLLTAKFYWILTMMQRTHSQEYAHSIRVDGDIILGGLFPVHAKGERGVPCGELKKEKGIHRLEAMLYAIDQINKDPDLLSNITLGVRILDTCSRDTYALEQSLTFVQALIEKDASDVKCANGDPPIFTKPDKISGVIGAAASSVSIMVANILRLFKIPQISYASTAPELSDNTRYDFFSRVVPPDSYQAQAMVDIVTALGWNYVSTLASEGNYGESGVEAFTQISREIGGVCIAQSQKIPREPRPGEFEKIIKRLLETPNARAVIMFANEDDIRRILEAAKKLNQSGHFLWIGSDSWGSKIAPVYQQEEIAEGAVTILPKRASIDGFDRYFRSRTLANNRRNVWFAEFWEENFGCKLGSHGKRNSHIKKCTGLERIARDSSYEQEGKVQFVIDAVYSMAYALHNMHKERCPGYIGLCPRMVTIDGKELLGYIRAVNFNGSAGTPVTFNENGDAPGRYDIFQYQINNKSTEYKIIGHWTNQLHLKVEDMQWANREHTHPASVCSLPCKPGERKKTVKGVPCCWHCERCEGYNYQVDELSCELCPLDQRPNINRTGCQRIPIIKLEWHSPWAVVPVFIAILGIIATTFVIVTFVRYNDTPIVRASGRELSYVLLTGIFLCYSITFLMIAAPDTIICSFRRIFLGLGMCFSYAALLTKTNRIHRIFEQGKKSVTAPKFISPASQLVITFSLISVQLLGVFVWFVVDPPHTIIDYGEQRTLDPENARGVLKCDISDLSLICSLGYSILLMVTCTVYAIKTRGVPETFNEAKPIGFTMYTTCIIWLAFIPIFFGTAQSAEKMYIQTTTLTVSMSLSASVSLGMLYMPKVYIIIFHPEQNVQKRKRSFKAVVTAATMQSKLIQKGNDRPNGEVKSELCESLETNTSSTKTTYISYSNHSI
Test: mGluR8 Gi/Go-coupled signaling modulation – cell-based, rat, thallium flux, HTS, primary screen (AID 488969)
Settings: HEK293 rat mGluR8, GIRK (G protein-gated inwardly rectifying potassium channel) thallium flux, FluoZin2; at 10 µM; stronger effect = higher value; submaximal glutamate (EC20) added with thallium

SMILES	z-score
Cc1cc(NC(=O)C(C)C)ncc1NC(=O)Cc1ccccc1	1.07
c1ccc(COc2ccc(OCCCCN3CCCCC3)cc2)cc1	2.79
CCCn1c(C)cc(=O)c2cc(NC(=O)c3cnccn3)ccc21	-0.106
NC(=O)C1CCN(C(=O)COc2ccc3ccccc3c2)CC1	0.115
O=C1CCC(/C=C/c2ccccc2)=NN1Cc1ccc(Cl)c(Cl)c1	13.4 (active)
CCCCCn1c(SCC(=O)OC)nc2c1c(=O)[nH]c(=O)n2C	2.01
Cc1cc(-n2ccc(=O)[nH]c2=O)nc(-c2ccccc2)n1	-0.208
Cc1[nH]n(-c2cccc3ccccc23)c(=O)c1/C=N/c1sc2c(c1C#N)CCC2	8.05 (active)
O=C(Nc1ccc(SC(F)F)cc1)C12CCC(CC1)C2	3.38 (active)
CCn1cc(S(=O)(=O)CC(=O)Nc2ccc(C)cc2)c2ccccc21	-0.393
O=C(C1CCCN1S(=O)(=O)c1cccc2cccnc12)N1CCc2ccccc21 (stereo not drawn)	2.97
CCCCCC(=O)NC(=S)NNC(=O)c1ccc([N+](=O)[O-])cc1	2.66
O=C(CCN1C(=O)c2ccccc2C1=O)Nc1ccc(-c2nc3ccccc3o2)cc1	-0.0516
C=CCn1c(SCc2c(C)noc2C)nc2sc3c(c2c1=O)CCCCC3	-0.236
N=c1n(Cc2ccccc2)c2ccccc2n1CC(O)c1ccco1 (stereo not drawn)	0.39
NC(=S)N/N=C/c1ccc(C(F)(F)F)cc1	0.721
Cc1ccc(NC(=O)COC(=O)c2ccc3c(c2)OCO3)cc1S(=O)(=O)N1CCCCC1	-0.401
Cc1ccc(C)c(-n2cc(-c3ccc(Cl)cc3)nc2SCC(=O)NC2CCS(=O)(=O)C2)c1 (stereo not drawn)	-0.524
Cn1c(=O)oc2cc(S(=O)(=O)NC3CCN(Cc4ccccc4)CC3)ccc21	-0.316
COc1ccc(-n2c(SCCC(=O)O)nnc2-c2ccncc2)cc1	0.658
Cc1ccc(C(=O)NC(C)c2ccc(F)cc2)cc1 (stereo not drawn)	-0.249
CN(CC(=O)Nc1cccnc1)S(=O)(=O)c1ccccc1	-0.0827
O=C(NNC(=O)c1ccccc1Br)c1ccc(Cl)cc1	0.075

SMILES	z-score
Cc1ccc(OCC(=O)c2ccc3c(c2)CCCC3)cc1C	-0.12
CN1C(=O)COc2ccc(C(=O)c3oc4ccccc4c3-c3cnc4c(c3)COc3ccccc3-4)cc21	-0.142
O=C(COC(=O)c1ccco1)Nc1nc2ccccc2s1	0.111
CC1=CC(C)(C)Nc2ccc(OC(=O)C(Cc3ccccc3)N3C(=O)C4CCCCC4C3=O)cc21 (stereo not drawn)	2.63
CC(=O)c1c(N)[nH]c(-c2ccccc2)nc1=S	1.28
Cc1ccc(-n2c(=S)[nH]c3c(oc4ccccc43)c2=O)cc1	0.618
COC(=O)c1sc(NC(=S)NC(=O)c2ccccc2)nc1C	2.47
Cc1ccc(NC(=S)NNc2ncc(C(F)(F)F)cc2Cl)c(C)c1	2.04
C=CCC1(O)CC(c2ccco2)NC(c2ccco2)C1CCC (stereo not drawn)	1.08
CN(C1CCCCC1)S(=O)(=O)c1ccc2c(c1)c(=O)c(C(=O)N1CCc3ccccc3C1)cn2C	-1.33
C=CCn1c(N)c(C(=O)NCC2CCCO2)sc1=S (stereo not drawn)	0.129
Cc1nc2ccsc2c(=O)n1-c1ccc(Cl)cc1	-0.0701
Cc1noc(C)c1C(c1ccccc1)S(=O)(=O)c1ccccc1 (stereo not drawn)	0.53
CCc1ccc(S(=O)(=O)N(C(=O)c2ccncc2)c2ccc(OC(=O)c3ccncc3)cc2)cc1	-0.659
COC(=O)/C=C1\C(=O)N(c2nc3ccc(OC)cc3s2)C(=S)N1c1ccc(F)cc1	0.0125
CCC1Cc2c(nc3c4c(nc(N5CCOCC5)c(C#N)c24)NC(C)=N3)O1 (stereo not drawn)	-0.387
COc1cccc(C(=O)Nc2ccccc2N2CCOCC2)c1	0.0601
O=C(Nc1nnc(-c2ccc(Cl)cc2)o1)C1=COCCO1	2.01
O=C(CN(C(=O)Cn1nnc(-c2cccs2)n1)c1ccc2c(c1)OCCO2)NC1CCCCC1	-0.0843
Cc1cccc(Nc2nc(N)c([N+](=O)[O-])c(NCc3ccco3)n2)c1	2.38
CS(=O)(=O)N(CCc1ccccc1)CC(=O)NCc1cccnc1	0.68
COC(=O)COc1ccc(Cl)cc1C1Nc2ccccc2C(=O)N1c1ccc(OC)cc1 (stereo not drawn)	-0.642
O=C(Oc1ccc(Cl)c2cccnc12)c1cccc([N+](=O)[O-])c1	0.0891

SMILES	z-score
COc1ccc2c(c1)c1ncn(CCN3CCNCC3)c(=O)c1n2C	-0.141
Cc1cc(/C=C2\C(=N)N3C(SCc4ccccc4)=NSC3=NC2=O)c(C)n1Cc1ccccc1	0.143
O=C(CN1C(=O)c2ccccc2C1=O)N1CCN(c2ccccn2)CC1	-0.293
Nc1n[nH]c(-c2ccccc2)n1	0.189
CCc1ccc(N2CC(C(=O)Nc3ccc(C)c(S(=O)(=O)N4CCOCC4)c3)CC2=O)cc1 (stereo not drawn)	0.319
Cc1ccc(OCC(=O)Nc2ccc(C)c(S(=O)(=O)N3CCCCC3)c2)c([N+](=O)[O-])n1	6.89 (active)
Cc1cc(N2CCN(Cc3ccccc3)CC2)n2nc(C)c(-c3ccccc3)c2n1	0.0393
COc1ccc(C(=O)N2CCC(C(=O)c3ccc(F)cc3)CC2)cc1	-1.67
Cn1c(-c2ccccc2)cccc1=O	0.333
Cc1cc(C)cc(NC(=O)Cn2cc3c(n2)CCCCC3)c1	5.95 (active)
Cc1ccc(NC(=O)CC(O)(C(F)(F)F)C(F)(F)F)cc1	-0.185
O=C(NC(=S)Nc1ccccc1N1CCCCC1)c1cccs1	-0.0387
COc1ccc(CCC(=O)NCc2cn3ccsc3n2)cc1	0.0209
COc1ccc(C2c3c(ncn(Cc4ccco4)c3=N)Oc3ccc4ccccc4c32)cc1 (stereo not drawn)	-0.169
COc1ccc(-n2c(C)nc3cc(C(=O)NCc4ccc5c(c4)OCO5)ccc32)cc1	-0.347
CCn1c(=O)c(-c2ccccc2)c(O)c2ccccc21	1.28
C=CCN1CCN(C(c2ccc(Cl)cc2)c2nnnn2CCc2ccc(OC)c(OC)c2)CC1 (stereo not drawn)	2.29
COC(=O)[C@H](CCSC)NC(=O)N1CCC(C)CC1	0.07
CN(C)CCCOC(=O)c1ccc(Cl)cc1Cl	0.77
Cc1cccc(NC(=O)CN2C(=O)S/C(=C\c3cc(C)n(C)c3C)C2=O)c1	0.326
COc1ccc(S(=O)(=O)N2CCC(C(=O)NCc3ccccn3)CC2)cc1Cl	-0.477
CCn1c(CNC(=O)c2ccco2)nnc1SCC(=O)Nc1cc(C)c(C)cc1Br	-0.121
